From PubChem BioAssay (NCATS)
Records with an inconclusive call do not appear. Unmarked numbers belong to inactive results. The source made the active and inactive calls. The call rests on the fitted dose curve; in most records, active means well fitted cell-killing curve with a large enough effect; inconclusive means small, poorly fitted or top-dose-only effect, or effect the other way; inactive means no such curve, though single readings can be large or run the other way.

assay: Quantitative High-Throughput drug screen in 47 multiple myeloma cell lines against the NCATS MIPE library collection: KMS20_JCRB cell viability assay (AID 1918973); conditions: CellTiter-Glo ATP, 48 h; series mostly up to 45.8 µM; viability (% of DMSO): at the top concentration; further: nearly all actives have a fitted effect of over 45% in size
Text: PI: Beverly A. Mock Ph.D.
Laboratory of Cancer Biology and Genetics,
Center for Cancer Research, National Cancer Institute,
National Institute of Health, Bethesda, Maryland
Drug resistance and disease progression are common in multiple myeloma (MM) patients, underscoring the need for new therapeutic combinations. […] We hypothesized that effective combinations would reduce MYC expression and enhance p16 activity. […] These preclinical data identify potentially useful drug combinations for evaluation in drug-resistant MM and reveal potential mechanisms of combined drug sensitivity.
Described herein is the primary MIPE qHTS used to cherrypick compounds. Validated compounds were then further tested for potential synergistic activiy.
[1] Peat TJ, Gaikwad SM, Dubois W, Gyabaah-Kessie N, Zhang S, Gorjifard S, Phyo Z, Andres M, Hughitt VK, Simpson RM, Miller MA, Girvin AT, Taylor A, Williams D, D'Antonio N, Zhang Y, Rajagopalan A, Flietner E, Wilson K, Zhang X, Shinn P, Klumpp-Thomas C, McKnight C, Itkin Z, Chen L, Kazandijian D, Zhang J, Michalowski AM, Simmons JK, Keats J, Thomas CJ, Mock BA. Drug combinations identified by high-throughput screening promote cell cycle transition and upregulate Smad pathways in myeloma. Cancer Lett. 2023 Aug 1;568:216284. doi: 10.1016/j.canlet.2023.216284. Epub 2023 Jun 24. PMID: 37356470; PMCID: PMC10408729.
SEQUENCE No. (e.g., 1, 2, 3, etc.); […] (e.g., Cells, Incubation, Reagent, etc.); VALUE and DESCRIPTION.
1; Cells; 5 uL; white, solid bottom 1536-well Greiner assay plate.
2; Compounds; 23 nL; Kalypsis pin tool (Wako USA) equipped with a 1536-well pin head to transfer to the assay plates.
3; Incubation; 48 hours; 37C incubation.
4; Reagent;5uL; CellTiter Glo (Promega).
5; Detector; 425V; Luminescence; Viewlux PerkinElmer.
NOTES (numbers refer to Sequence numbers above)
1. The cell-based screening methods employed in this study were like those previously published. Briefly, the corresponding myeloma cell lines were screened in 1,536-well plates with 500 cells, 5-uL per well for inhibition of cell viability (assessed by measuring ATP levels with CellTiterGlo).
2. NCATS MIPE 4.0 library of approved and investigational drugs were added using the Kalypsis pin tool. Wells treated with DMSO only for 100% viability and media only wells for 0% viability were used as controls.
3. The assay plates were covered and incubated for 48 hours in a 37C, 5% CO2 incubator with controlled humidity.
4. After 48 hours, CellTilter-GloTM luminescent substrate mix (Promega) reagent was added to the assay plate and plates we incubated for 5 min at room temperature.
5. Signal was measured as median relative luminescence units on a ViewLux (PerkinElmer) multiplate reader.
[1] Heske CM, Davis MI, Baumgart JT, Wilson K, Gormally MV, Chen L, Zhang X, Ceribelli M, Duveau DY, Guha R, Ferrer M, Arnaldez FI, Ji J, Tran HL, Zhang Y, Mendoza A, Helman LJ, Thomas CJ. Matrix Screen Identifies Synergistic Combination of PARP Inhibitors and Nicotinamide Phosphoribosyltransferase (NAMPT) Inhibitors in Ewing Sarcoma. Clin Cancer Res. 2017 Dec 1;23(23):7301-7311. doi: 10.1158/1078-0432.CCR-17-1121. Epub 2017 Sep 12. PMID: 28899971; PMCID: PMC6636827.
Potency means the concentration at half of the fitted maximal effect.

Compound	Potency	viability (% of DMSO) [%]
CC(=O)Oc1ccccc1C(=O)Nc1ncc([N+](=O)[O-])s1	8.55 µM (active)	–
NC(=O)c1cccnc1	–	115
CC1=C(C(=O)O)N2C(=O)[C@@H](NC(=O)C(N)c3ccccc3)[C@H]2SC1 (stereo not given in full)	–	86.6
C#CCN[C@@H]1CCc2ccccc21	–	132
CCOC(=O)[C@H](CCc1ccccc1)N[C@H]1CCc2ccccc2N(CC(=O)O)C1=O	5.9 µM (active)	–
CCOCC(O)COc1ccc(NC(=O)CC[S+](C)C)cc1 (stereo not given)	–	99.1
CC(C)NCC(O)c1ccc(NS(C)(=O)=O)cc1 (stereo not given)	–	113
Nc1nc(F)nc2c1ncn2[C@@H]1O[C@H](CO)[C@@H](O)[C@@H]1O	0.264 µM (active)	–
CCCOc1ccc(C(=O)OCCN(CC)CC)cc1N	–	92.6
CC(C)(C)C(=O)OCOP(=O)(COCCn1cnc2c(N)ncnc21)OCOC(=O)C(C)(C)C	2.64 µM (active)	–
CCOC(=O)c1ccc(C#Cc2ccc3c(c2)C(C)(C)CCS3)nc1	–	129
COc1cc(NCc2ccc3nc(N)nc(N)c3c2C)cc(OC)c1OC	7.43 µM (active)	–
CC(C)(C)NC(=O)[C@H]1CC[C@H]2[C@@H]3CC[C@H]4NC(=O)C=C[C@]4(C)[C@H]3CC[C@]12C	3.32 µM (active)	–
CN(CCOc1ccc(CC2SC(=O)NC2=O)cc1)c1ccccn1 (stereo not given)	–	117
NCCCC(O)(P(=O)(O)O)P(=O)(O)O	–	106
N[C@@H](Cc1ccc(O)c(O)c1)C(=O)O	–	124
O=C(O)c1cn(C2CC2)c2cc(N3CCNCC3)c(F)cc2c1=O	–	153
CCCCOc1ccc(CC(=O)NO)cc1	16.6 µM (active)	–
O=S(=O)(c1cccc2cnccc12)N1CCCNCC1	–	110
NNC(=O)c1ccncc1	–	119

Compound	Potency	viability (% of DMSO) [%]
CCN[C@H]1C[C@H](C)S(=O)(=O)c2sc(S(N)(=O)=O)cc21	–	132
CC(N)C12CC3CC(CC(C3)C1)C2 (stereo not given)	–	136
C1CCC(C(CC2CCCCN2)C2CCCCC2)CC1 (stereo not given)	6.62 µM (active)	–
Cc1cc(NS(=O)(=O)c2ccc(N)cc2)no1	–	84
COC(=O)Nc1nc2ccc(C(=O)c3ccccc3)cc2[nH]1	1.32 µM (active)	–
C[C@@H](NCCCc1cccc(C(F)(F)F)c1)c1cccc2ccccc12	–	102
O=C(O)C1CCCN(CCC=C(c2ccccc2)c2ccccc2)C1 (stereo not given)	–	145
COc1cc2nc(N3CCCN(C)CC3)nc(NC3CCN(Cc4ccccc4)CC3)c2cc1OC	0.833 µM (active)	–
N[C@@H](C(=O)N[C@@H]1C(=O)N2C(C(=O)O)=C(Cl)CS[C@H]12)c1ccccc1	–	83
Oc1c(Cl)cc(Cl)c2cccnc12	11.8 µM (active)	–
NC(=O)N1c2ccccc2CC(=O)c2ccccc21	–	86.1
NS(=O)(=O)c1cc2c(cc1Cl)NC(C(Cl)Cl)NS2(=O)=O (stereo not given)	–	115
NC(=O)c1cccc(N)c1	–	85.4
COc1nc(N)nc2c1ncn2[C@@H]1O[C@H](CO)[C@@H](O)[C@@H]1O	23.5 µM (active)	–
CC(C)(C#N)c1cc(Cn2cncn2)cc(C(C)(C)C#N)c1	–	98.1
O=S(=O)(O)CCS	–	111
CNS(=O)(=O)CCc1ccc2[nH]cc(C3CCN(C)CC3)c2c1	0.935 µM (active)	–
C[C@]12C=CC(=O)C=C1CC[C@@H]1[C@@H]2C(=O)C[C@@]2(C)[C@H]1CC[C@]2(O)C(=O)CO	0.129 µM (active)	–
COc1cc2c(Nc3ccc(Br)cc3F)ncnc2cc1OCC1CCN(C)CC1	9.35 µM (active)	–
CCOC(=O)[C@H](CCc1ccccc1)N[C@H]1CS[C@H](c2cccs2)CN(CC(=O)O)C1=O	1.66 µM (active)	–
